PubChem BioAssay (NCATS)
Records with an inconclusive call do not appear. The source made the active and inactive calls. Calls follow the shape of the dose curve; as a rule, active = well fitted activation curve with a large enough effect; inconclusive = small, poorly fitted or top-dose-only effect; inactive = flat fitted curve, though single readings scatter. Numbered stars: 1 amine (or outer) side, 2 acyl side, 3 side chain; on linkers, the order of the positions; unused ones are H or OH. Bridge positions count the residues as written; N and C are the ends. Square brackets hold non-standard residues; d marks the D form. Peptide text beside a SMILES is read from it. I, II: the chains in the order shown. Actinocin(9to1) = Cc1c2oc3c(C)ccc(C(=O)[*:1])c3nc-2c(C(=O)[*:2])c(N)c1=O; NMeV = CN[C@H](C(=O)O)C(C)C; Sar = CNCC(=O)O

test: Cellular Toxicity (caspase-3) Jurkat (AID 655); conditions: Jurkat caspase-3 activation, luminescence; series mostly up to 92.2 µM; caspase-3 activation: at the top concentration;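 also: cells exposed to compound for 16 h at 37 °C before reading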
From the text: NIH Chemical Genomics Center [NCGC]
NIH Molecular Libraries Screening Centers Network [MLSCN]
National Institutes of Environmental Health Sciences [NIEHS]
National Toxicology Program [NTP]
We have developed a 1536-well cell-based assay for quantitative high throughput screening (qHTS) against a number of cell lines to determine in vitro caspase 3/7 of small molecules. This particular assay uses the Jurkat cell line which is derived from human T cell leukemia.
NCGC Assay Protocol Summary:
The Caspase-Glo 3/7 assay (Promega) is a homogeneous method to measure caspase-3 and caspase-7 activities in cultured cells. The quantitation of caspase 3/7 activity is based on the cleavage of a peptide-aminoluciferin substrate. After caspase cleaves the substrate the free aminoluciferin is liberated and serves as the substrate of luciferase, which generates the light. The luminescent signal is proportional to amount of caspase 3/7 activity present.
Using the Caspase-Glo 3/7 assay, the amount of caspase 3/7 activity was measured in the Jurkat cell line with complete culture medium following compound treatment for 16 hours. The assay was performed in opaque white 1536-well plates. In the screen, tamoxifen and doxorubicin were used as positive controls. Library compounds were measured for their ability to cause the activation of caspase 3/7 in the cell line, as reflected by an increase in luminescence signal, in a concentration-dependent manner. Data were normalized to the controls for basal activity (DMSO only) and 100% stimulation (100 uM tamoxifen). AC50 values were determined from concentration-response data modeled with the standard Hill equation.
qHTS protocol for caspase 3/7 assay in Jurkat cells
[Step] [Parameter] [Value] [Description]
1. Reagent; 5 uL; 5000 Jurkat cells/well
3. Controls; 23 nL; Tamoxifen 0.23 uM to 100 uM & Doxorubicin 7.0 pM to 100 uM
4. Time; 16 hr; 37 °C incubation
5. Reagent; 5 uL; Caspase-Glo 3/7 reagent
6. Time; 20 min; Room Temperature
7. Detection; Luminescence; Viewlux plate reader
Keywords: caspase 3/7, apoptosis, Jurkat cell line, luminescence, NTPHTS, NTPHTS_NCGC, NIEHS, EPA, DSSTox, MLSMR, MLSCN, NIH Roadmap, qHTS, NCGC
Potency is read from the fitted curve at half-maximal effect.

Structure (SMILES)	caspase-3 activation	Potency
CC(=O)Oc1ccc(C(c2ccc(OC(C)=O)cc2)c2ccccn2)cc1	8.82% (inactive)	–
Cc1c2oc3c(C)ccc(C(=O)N[C@@H]4C(=O)N[C@H](C(C)C)C(=O)N5CCC[C@H]5C(=O)N(C)CC(=O)N(C)[C@@H](C(C)C)C(=O)O[C@@H]4C)c3nc-2c(C(=O)N[C@@H]2C(=O)N[C@H](C(C)C)C(=O)N3CCC[C@H]3C(=O)N(C)CC(=O)N(C)[C@@H](C(C)C)C(=O)O[C@@H]2C)c(N)c1=O (I: T[dV]P[Sar][NMeV] / II: T[dV]P[Sar][NMeV]; ester I:1-I:C, II:1-II:C; linker I:N-II:N via Actinocin(9to1))	–	3.98 nM (active)
O=C(O)CCCCC(=O)O	0.0391% (inactive)	–
C=CCc1ccc(O)c(OC)c1	0.475% (inactive)	–
CC/C(=C(/CC)c1ccc(O)cc1)c1ccc(O)cc1	27.6% (inactive)	–
O=C1OC(c2ccc(O)cc2)(c2ccc(O)cc2)c2ccccc21	20.3% (inactive)	–
Oc1ccc(O)cc1	-9.11% (inactive)	–
CN(C)/N=N/c1nc[nH]c1C(N)=O	0.232% (inactive)	–
NC(=NCCCCCCN=C(N)/N=C(\N)Nc1ccc(Cl)cc1)/N=C(\N)Nc1ccc(Cl)cc1	4.07% (inactive)	–
Nc1ccc(C(=O)O)cc1	-1.77% (inactive)	–
C[C@]12CC[C@@H]3c4ccc(O)cc4CC[C@H]3[C@@H]1CC[C@@H]2O	14% (inactive)	–
COc1cccc2c1C(=O)c1c(O)c3c(c(O)c1C2=O)C[C@@](O)(C(=O)CO)C[C@@H]3O[C@H]1C[C@H](N)[C@H](O)[C@H](C)O1	–	20 nM (active)
CCCCCCc1ccc(O)cc1O	3.81% (inactive)	–
COC1=CC(=O)C[C@@H](C)[C@]12Oc1c(Cl)c(OC)cc(OC)c1C2=O	17.1% (inactive)	–
O=c1ccc2ccccc2o1	0.381% (inactive)	–
CC(O)C(=O)O (stereo not drawn)	0.00363% (inactive)	–
COc1cccc2c1C(=O)c1c(O)c3c(c(O)c1C2=O)C[C@@](O)(C(C)=O)C[C@@H]3O[C@H]1C[C@H](N)[C@H](O)[C@H](C)O1	–	5.01 nM (active)
C=C(CC)C(=O)c1ccc(OCC(=O)O)c(Cl)c1Cl	-2.25% (inactive)	–
